{"source": "PubChem BioAssay (NCI)", "note": "Several values for one entry are separate records, joined by “and”; a condition that tells them apart may be missing. Equal values may be shown once. The panel holds about 83,000 compounds, 20% with a hit somewhere; the sample as a whole holds those more often.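 Activity criterion: percent growth below 10, measured after cells in 96-well plates were exposed to a single compound concentration for 48 hours.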 Activity calls are given as the source filed them."}
{"test_system": "U251 CNS", "test": "NCI-60 one-dose screen, 48 h (100 = growth as untreated, 0 = no growth, -100 = all killed)", "settings": "10 µM", "experimental": "(§1) Growth inhibition of the U251 human tumor cell line is measured as a screen for anti-cancer activity. Cells are grown in 96 well plates and exposed to the test compound for 48 hours. Compounds are tested at a single concentration, which is 10^-5 M for most compounds. The reported endpoint is percent growth (GI% or GIPRCNT), where numbers from 0 - 100% represent growth inhibition, and numbers from -100% - 0 represent cell death. For example, a value of 40 represents 60% growth inhibition. A value of 0 means no net growth occurred over the course of the experiment. A value of -40 indicates 40% of cells at the beginning of the experiment died by the end of the experiment. A value of -100 means all cells are dead at the end of the experiment.\n(§2) NCI-60 Human Tumor Cell Lines Screen was performed using the standard one-dose NCI protocol, which is described in more detail at https://dtp.cancer.gov/discovery_development/nci-60/default.htm.\n(§3) Compounds with GIPRCNT values below 10 were considered active. Activity score was based on GIPRCNT using the following formula: […]\n(§4) Score is 0 for GIPRCNT values of 100 or above, 50 for GIPRCNT values of 0, and 100 for GIPRCNT values of -100."}
{"smiles": "O=C(O)c1sccc1O", "growth": "76.6% (inactive)"}
{"test_system": "U251 CNS", "test": "NCI-60 one-dose screen, 48 h (100 = growth as untreated, 0 = no growth, -100 = all killed)", "settings": "10 µM unless noted", "experimental": "as §1, §2, §3, §4"}
{"smiles": "Cc1ncsc1CCO", "growth": "99.6% (inactive) and 99.8% (inactive)"}
{"smiles": "N/C(=N\\N=C\\c1ccc2c(c1)OCO2)N/N=C\\c1ccc2c(c1)OCO2", "growth": "99.4% (inactive) and 84.6% (inactive)"}
{"smiles": "COc1ccc(S(=O)(=O)N2CCOCC2)cc1NC(=O)c1[nH]c(C)c2c1CCCCC2=O", "growth": "97.9% (inactive) and 63.2% (inactive)"}
{"smiles": "CC(=O)Nc1cccc2c1CCCC2", "growth": "97.7% (inactive) and 95.7% (inactive)"}
{"smiles": "CC1=NN(c2ccccc2)C(=O)C1C(=O)c1ccccc1", "note": "(stereo not given)", "growth": "94.4% (inactive)"}
{"smiles": "O=S1(=O)CC(Br)C(Br)C1", "note": "(stereo not given)", "growth": "98% (inactive) and 97% (inactive)"}
{"smiles": "S=C1SCN(Cc2ccccc2)CN1Cc1ccccc1", "growth": "80.2% (inactive)"}
{"smiles": "CCOC(=O)c1c(C)oc(C)c(C(=O)OCC)c1=O", "growth": "111% (inactive) and 101% (inactive)"}
{"smiles": "O=C(O)CSCc1nc2ccccc2[nH]1", "growth": "109% (inactive)"}
{"smiles": "CCOC(=O)Nc1ccc2c(c1)/C(=N\\NC(N)=S)c1ccccc1-2", "growth": "52.6% (inactive) and 48.8% (inactive)"}
{"smiles": "CCN(CC)CCNc1cc(-c2cccc(OC(F)(F)F)c2)nc2ccc(N3CCCC3)cc12", "growth": "46.2% (inactive) and -36.6% (active) and 15.6% (inactive)"}
{"smiles": "CCOC(=O)C(CNc1ccccc1)C(=O)OCC", "growth": "93.5% (inactive)"}
{"smiles": "O=[N+]([O-])c1ccc2nc3c4ccccc4c4ccccc4c3nc2c1", "growth": "62.3% (inactive)"}
{"smiles": "Cc1cccc(/C=C\\C(=O)c2ccc(Cl)cc2)c1", "growth": "80.3% (inactive) and 98.9% (inactive)"}
{"smiles": "O=C(O)CN(CCN(CC(=O)O)CC(=O)O)CCN(CC(=O)O)CC(=O)O", "growth": "4.18% (active) and 106% (inactive) and 94.1% (inactive)"}
{"smiles": "CN(C)c1ccc(/C=C(\\C#N)c2ccccc2)cc1", "growth": "18.5% (inactive) and 32.3% (inactive) and 23.9% (inactive)"}
{"smiles": "COc1cc(/C=N/Nc2nc3c([nH]2)c(=O)n(C)c(=O)n3C)ccc1O", "growth": "99.1% (inactive) and 104% (inactive)"}
{"smiles": "CCCCCCCCCCCCCCCc1cc(O)ccc1N", "growth": "68.1% (inactive) and 81.1% (inactive)"}
{"smiles": "COc1ccc2cc3[n+](cc2c1OC)CCc1cc2c(cc1-3)OCO2", "growth": "25.2% (inactive) and 28.7% (inactive)"}
{"smiles": "Cc1ccc2nc3c(nc2c1)-c1cccc2cccc-3c12", "growth": "78.8% (inactive)"}
{"smiles": "Cc1cc(=O)[nH]c(O)c1C#N", "growth": "101% (inactive) and 98.2% (inactive)"}
{"smiles": "CC(C)(C)c1ccc(O)c(CNC2CCCCC2)c1", "growth": "97.6% (inactive) and 88% (inactive)"}
{"smiles": "Nc1ccccc1SC1CC(=O)N(c2cccc3ccccc23)C1=O", "note": "(stereo not given)", "growth": "97.3% (inactive)"}
{"smiles": "c1ccc2cc(C[n+]3ccn(Cc4ccc5ccccc5n4)c3)ccc2c1", "growth": "12.4% (inactive) and 23% (inactive)"}
{"smiles": "CNC(=O)c1cccnc1", "growth": "92.3% (inactive)"}
{"smiles": "COc1ccc(-c2ncnc3c2ncn3C/C=C/CCl)cc1", "growth": "64.2% (inactive) and 77.3% (inactive)"}
{"smiles": "O=C(Nc1ccc(Cl)cc1)c1cc2ccccc2cc1O", "growth": "21.2% (inactive) and -8.1% (active)"}
{"smiles": "CO/N=C/C=C\\C(=O)N/C=C/C[C@H]1/C=C/[C@H](O)/C=C\\C=C\\c2cccc(O)c2C(=O)O1", "growth": "33.3% (inactive) and 32.2% (inactive)"}
{"smiles": "Cc1ccc(-c2noc(CC(=O)c3ccc([N+](=O)[O-])cc3)n2)cc1", "growth": "96.8% (inactive)"}
{"smiles": "CN1CCN(Cc2occc(=O)c2O)CCN(C)CCN(Cc2occc(=O)c2O)CC1", "growth": "94.8% (inactive) and 23.1% (inactive)"}
{"smiles": "N#CC(C#N)=C/C=C/c1cccc([N+](=O)[O-])c1", "growth": "10% (inactive) and -22.7% (active)"}
{"smiles": "CC(O)Cn1cnc2c1c(=O)n(C)c(=O)n2C", "note": "(stereo not given)", "growth": "81.8% (inactive)"}
{"smiles": "Nc1nc2ncc(CNc3ccc(C(=O)N[C@@H](CCc4nn[nH]n4)C(=O)O)cc3)nc2c(=O)[nH]1", "growth": "99.8% (inactive) and 91.4% (inactive)"}
{"smiles": "COc1cc2nc(N3CCN(C(=O)C4COc5ccccc5O4)CC3)nc(N)c2cc1OC", "note": "(stereo not given)", "growth": "91.8% (inactive) and 86.8% (inactive) and 99.1% (inactive)"}
{"smiles": "O=C(Nc1cccc(Cl)c1)c1cc2ccccc2cc1O", "growth": "13% (inactive) and 6.25% (active)"}
{"smiles": "Cc1cccc(/C=C\\C(=O)c2ccccc2)c1", "growth": "64.8% (inactive) and 91.7% (inactive)"}
{"smiles": "O=C(CCc1ccc(O)cc1)N/N=C/c1cc(Br)ccc1O", "growth": "49.2% (inactive)"}
{"smiles": "CC(C)N=c1cc2n(-c3ccc(Cl)cc3)c3ccccc3nc-2cc1Nc1ccc(Cl)cc1", "growth": "13.7% (inactive) and 33.5% (inactive) and 6.42% (active)"}
{"test_system": "U251 CNS", "test": "NCI-60 one-dose screen, 48 h (100 = growth as untreated, 0 = no growth, -100 = all killed)", "settings": "100 µM", "experimental": "as §1, §2, §3, §4"}
{"smiles": "O=C(O)c1sccc1O", "growth": "15.9% (inactive)"}
